Compound activity (PubChem)
PfHsp40 yeast: compounds rescuing yeast from Plasmodium falciparum HSP40 toxicity; 0.68% of 340,000 active; growth rescue, % at 12.5 µM; S. cerevisiae expressing PfHsp40, growth rescue, ATP luminescence; in the data active = growth rescue above about 28%, passing the limit was not always enough; inconclusive = no clear call, values can overlap the other calls;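 note: yeast W303a lacking pdr1 and pdr3 grown in galactose medium; growth measured after three days at 30 °C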
Yp Topo-I inh: blocks Yersinia pestis topoisomerase I activity | AID 504884 | 0.064% of 360,000 active | Y. pestis Topo-I cleavage product accumulation, plate reader | activity, % at 10 µM; in the data active = activity above about 50%, passing the limit was not always enough; inconclusive = no clear call, values can overlap the other calls
CCHFV vOTU inh: blocks the CCHF virus ovarian tumor domain protease | CCHFV vOTU protease, Pep-AMC fluorescence | inhibition, % at 11.5 µM | 0.55% of 370,000 active; in the data active = inhibition above about 30%; note: 0% = vehicle wells with enzyme and 100% = no enzyme wells
BJeLR lethal: kills HRASV12-expressing BJeLR cells. BJeLR (HRASV12) viability, CellTiter-Glo ATP luminescence, 48 h. 0.17% of 300,000 active. inhibition, % (test concentration not listed); in the data active = inhibition above about 50%; inconclusive = no clear call, values can overlap the other calls
PrPC surface inh: reduces human prion protein on the cell surface. P04156. cell surface PrPC, TR-FRET read-out. inhibition, % at 13.8 µM. 0.43% of 370,000 active; in the data active = inhibition above about 24%; note: 0% = median of the test wells and 100% = reference compound wells
PrP UTR inh: suppresses PrP 5' UTR mRNA reporter expression; cell-based PrP 5' UTR mRNA reporter, plate reader; inhibition, % (concentration not given with the values); 0.35% of 340,000 active; in the data active = inhibition above about 52%; note: 0 = median of the neutral control wells
Active calls of the source: *; ? = inconclusive; . = no result shown. Only some compounds are listed: those with a hit (about 2% of all), similar ones and a draw of the others.

SMILES | PfHsp40 yeast | Yp Topo-I inh | CCHFV vOTU inh | BJeLR lethal | PrPC surface inh | PrP UTR inh
CCn1nnc(-c2ccccc2NC(=O)c2cccc(-n3cnnn3)c2)n1 | 2 | 2 | -12 | 2 | 6 | -4
O=C(Cn1cnc2ccccc2c1=O)N1CCCCC1 | . | . | 3 | . | 2 | .
CCOc1ccc2nc(-c3ccccc3)nc(SCC(=O)OC)c2c1 | -2 | -4 | -10 | -8 | 5 | -47
COc1ccc(C2NC(=S)N(Cc3ccc(Cl)cc3)C(C)=C2C(C)=O)cc1 (stereo not drawn) | . | . | 8 | . | 9 | .
O=C(N[C@@H](Cc1cccnc1)C(=O)N1CCC[C@H]1C(=O)NCCc1ccccc1Cl)C1CC1 | . | . | -12 | . | -13 | .
CC(C)(c1cc(Br)c(O)c(Br)c1)c1cc(Br)c(O)c(Br)c1 | 331* | 7 | 10 | . | -3 | 0
CC(C)c1ccc(C(C)NCCS(=O)(=O)c2ccc(Br)cc2)cc1 (stereo not drawn) | -1 | 30 | 35* | -3 | 9 | -19
CCOC(=O)CSc1nc2cccnc2n1-c1ccc(F)cc1 | 0 | -3 | 5 | 1 | 4 | -2
O=C1CCc2cc(S(=O)(=O)N3CCN(c4ccccc4Cl)CC3)ccc2N1 | . | . | 6 | . | 7 | .
Cc1cc(S(=O)(=O)c2ccc([N+](=O)[O-])cn2)ccc1Br | 2 | 3 | 12 | 36 | 3 | -17
COC(=O)c1cccc(-n2sc3ccccc3c2=O)c1 | 119* | -11 | 6 | . | 0 | -24
N#Cc1c(Nc2ccccc2)[n+]([O-])c2ccc(Cl)cc2[n+]1[O-] | 69* | -7 | 20 | . | -8 | 12
Cc1cc(=O)[nH]c(SCC(=O)Nc2ccc(C)c(S(=O)(=O)N3CCCCC3)c2)n1 | -2 | 11 | 19 | 33 | 5 | -22
C=CCC[C@H](Cc1ccc(F)cc1)C(=O)OC[C@H](Cc1c[nH]c2ccccc12)NC(=O)[C@H](CC=C)CC(=O)NCCO | 32* | 24 | 19 | . | -1 | -12
COc1ccc2oc(=O)c(-c3csc(Nc4cccc(O)c4)n3)cc2c1 | 449* | -31 | 10 | -10 | -1 | -85
CCOC(=O)c1sc(NC(=O)CN2CC(C)OC(C)C2)nc1C (stereo not drawn) | -1 | -9 | 6 | -4 | 1 | -8
Cc1cccc(C(=O)CC(=O)c2cc(Cl)ccc2O)c1 | 82* | -8 | . | -24 | . | -13
O=C1COc2ccccc2C(c2nnnn2-c2ccc3ccccc3c2)N1C1CC1 (stereo not drawn) | . | . | 0 | . | 7 | .
COc1ccc(C)cc1NC(=O)CSc1nnc(COc2ccc(Cl)cc2)n1Cc1ccco1 | 48* | 3 | 1 | -3 | 9 | -28
CSCCC(NC(=O)CCC(=O)OC1CC[C@H]2[C@@H]3CC[C@H]4CC(=O)CC[C@]4(C)[C@H]3CC[C@]12C)C(=O)O (stereo partly drawn) | 0 | 20 | 10 | 8 | -2 | .
C[C@@H](NC(=O)c1ccc(C#Cc2cccc(F)c2)cn1)C(C)(C)O | . | . | 0 | . | 0 | .
CN(C)[C@@H]1CCN(c2cccc3c2S(=O)(=O)N(C2CC2)CCCO3)C1 | . | . | -5 | . | -12 | .
CCOc1ccccc1NC(=O)CC1Nc2ccccc2NC1=O (stereo not drawn) | 2 | 0 | 8 | -6 | 7 | -18
Cc1cc(SC#N)cc(C)c1NC(=O)CCl | 17 | 6 | 8 | -9 | -6 | -25
Cc1cccc(CCNC(=O)CN(C)S(=O)(=O)c2cnc[nH]2)c1 | 70* | 0 | -15 | -2 | 1 | -4
SMILES | PfHsp40 yeast | Yp Topo-I inh | CCHFV vOTU inh | BJeLR lethal | PrPC surface inh | PrP UTR inh
O=S(=O)(Nc1ccn(-c2ccccc2)n1)c1ccc(Br)cc1 | 60* | -1 | 5 | 2 | 1 | -15
CCN(C(C)=O)c1cnc(C=NNC(N)=S)c2ccccc12 | 82* | 7 | 9 | . | 10 | 16
N#CCCN(C(=O)Nc1ccccc1)c1ccccc1 | 66* | 1 | 0 | -2 | -6 | -3
COc1ccc(-c2sc3ccc(OC)cc3c2C#Cc2cncn2C)cc1 | -1 | -10 | -15 | . | -4 | 10
CCC(C)c1ccc(O)c(NC(=S)NC(=O)c2cccnc2)c1 (stereo not drawn) | 54* | -4 | -3 | -1 | 10 | -17
Cn1c(=O)[nH]c(=O)c2c1nc(N1CCCCCC1)n2Cc1cccc2ccccc12 | -1 | 63* | 14 | -11 | 0 | -5
Clc1ccccc1C=NNc1ccccn1 | 3 | -6 | -8 | . | 7 | -71
Cc1ccc(NC2=CC(=O)C(=O)c3ccccc32)c(C)c1 | ? | -12 | 2 | . | -1 | -10
Cc1ccc(SCCNC(=S)Nc2ccc(C)c(C)c2)cc1 | 97* | -2 | 18 | 0 | 1 | 0
COC(=O)[C@]12C[C@H](CC(=O)NCc3cccc(C(F)(F)F)c3)C(=O)N(Cc3ccco3)C1=C[C@H](COCc1ccccc1)O[C@@H]2C | . | . | 15 | . | 3 | .
Cc1ccc2nc(-c3ccc(CN4CCC5(CC4)CNc4ccccc45)cc3)c(-c3ccccc3)nc2c1 | . | . | 13 | . | 6 | .
Cc1cccc(C(=O)N[C@H](C(=O)Nc2ncc(C)s2)C(C)C)c1 | 23 | 1 | -1 | 13 | 41* | -18
COc1cccc(N2CCN(CC(=O)NCc3c(F)cccc3F)CC2)c1 | . | . | -2 | . | 1 | .
COC(=O)[C@]12C[C@H](CC(=O)NCC34CC5CC(CC(C5)C3)C4)C(=O)N(CCC3=CCCCC3)C1=C[C@H](C1CCCC1)O[C@@H]2C | . | . | 0 | . | -8 | .
O=C(Nc1nc2cc3c(cc2s1)OCO3)c1ccco1 | -1 | 6 | -1 | 4 | 2 | 52
COc1cc(C(=O)NC(=S)NNC(=O)c2cnccn2)cc(OC)c1OC | 132* | 0 | 1 | 6 | 12 | -21
CCCCNc1ccc2c(c1)OC[C@H](Cc1ccccc1)NS2(=O)=O | . | . | 3 | . | -4 | .
COc1cc(C2C3C(C)N(C)C(=O)N(C)C3N(C)C(=O)N2C)ccc1O (stereo not drawn) | 52* | -3 | -1 | -16 | -6 | -15
Cc1ccc(/C=C2\SC(=S)N(CCCC(=O)N3CCOCC3)C2=O)cc1 | 0 | 36 | 9 | 89* | -3 | -13
O=C(CN1CCCc2ccccc21)N/N=C/c1c(O)ccc2ccccc12 | 179* | -14 | 10 | 4 | 2 | -14
CCOC(=O)Cc1csc(NC(=O)CC)n1 | -2 | 9 | 8 | 3 | 5 | -11
CCOc1cc(/C=C2\SC(=S)N(NS(=O)(=O)c3ccc(C)cc3)C2=O)ccc1O | 59* | 4 | 14 | -6 | -23 | -11
